A short description of experiment [1]: Nuclear factor erythroid 2-related factor 2/antioxidant responsive element (Nrf2/ARE) small molecule agonists: qHTS cell viability counter screen in human keratinocytes (AID 1919968; active means well fitted curve in the direction sought with a large enough effect in the repeat runs; an effect the other way counts as inactive or inconclusive; further: nearly all actives have a fitted effect of over 55% in size; further: potency means the concentration at half of the fitted maximal effect). The gist of the method: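 Cells of the KeratinoSens line were plated at 1,500 per well and left for 5 h before compound transfer from DMSO stocks. After a 23 h incubation (37 C, 5% CO2), CellTiter-Fluor was added. Signal was taken as fluorescence intensity 1 h later.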

Experiment [2] in a line: Nuclear factor erythroid 2-related factor 2/antioxidant responsive element (Nrf2/ARE) small molecule agonists: luciferase reporter gene qHTS assay in human keratinocytes (AID 1919969; further: nearly all actives have a fitted effect of over 35% in size). (In general: A reporter such as luciferase makes a cellular process visible.)
Experiment [3] deals with KiSS-1 receptor (Homo sapiens) (UniProt Q969F8). Kind of experiment: Human kisspeptin (KISS1R) small molecule agonists, calcium flux assay in KISS1R-HEK293 cells (AID 1920064; active means well fitted curve in the direction sought with a large enough effect in the repeat runs; an effect the other way counts as inactive or inconclusive). The gist of the method:
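Cell line: HEK293, stable human KISS1R. Dye loading 1 h at 37 C after 18 h culture. Read: kinetic fluorescence, 480/540 nm, 3 min at 1 s intervals.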

Experiment [4] can be described thus: G protein-coupled receptor (GPCR) small molecule agonists, calcium flux assay: HEK293 wild type cell line counter screen (AID 1920065). The procedure, abridged:
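Tox21 10K compounds, 15 concentrations each in triplicate, pin-transferred in DMSO onto dye-loaded cells; kinetic read at 480/540 nm for 3 min, 1 s intervals.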
(Calcium assays in cells follow changes in intracellular calcium, usually with a dye or a luminescent sensor.)

The nature of experiment [5]: p53 small molecule agonists, cell-based qHTS assay with human liver microsomes (AID 1963577).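 Further: p53 response element beta-lactamase reporter cells with liver microsomes plus NADPH.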 The gist of the method: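 With metabolic activation: human liver microsomes (0.5 mg/mL final) plus NADPH (0.5 mg/mL final) added alongside compounds to p53RE-bla cells; 16 h 37 C exposure; beta-lactamase read by LiveBLAzer fluorescence.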
A general note: Quantitative high-throughput screening tests each substance at several concentrations.

A short description of experiment [6]: p53 small molecule agonists, cell-based qHTS assay with rat liver microsomes (AID 1963578). The procedure, abridged: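 Metabolic activation by rat liver microsomes and NADPH, each 0.5 mg/mL final, added right after compounds to p53RE-bla reporter cells (4,000/well, plated 5 h earlier). 16 h at 37 C, then LiveBLAzer substrate for 2 h at room temperature in the dark; fluorescence read-out.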

A short description of experiment [7]: p53 small molecule agonists, cell-based qHTS assay with human liver microsomes: qHTS cell viability counter screen (AID 1963579). Further: nearly all actives have a fitted effect of over 45% in size. Further: potency means the concentration at half of the fitted maximal effect. The gist of the method:
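Metabolic activation used human liver microsomes and NADPH, both 0.5 mg/mL final, over 16 hours at 37 C on p53RE-bla cells (4,000/well). Cytotoxicity measured by CellTiter-Glo luminescence, 30 min at room temperature.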

Experiment [8] in a line: p53 small molecule agonists, cell-based qHTS assay with rat liver microsomes: qHTS cell viability counter screen (AID 1963580). Further: nearly all actives have a fitted effect of over 45% in size. Further: potency means the concentration at half of the fitted maximal effect. The procedure, abridged:
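After the beta-lactamase ratio was read, CellTiter-Glo was added to the same wells and luminescence measured at 30 min; cells had been treated 16 h at 37 C with compounds, rat liver microsomes and NADPH (0.5 mg/mL final each).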

Experiment [9] in a line: p53 small molecule agonists, cell-based qHTS assay: qHTS cell viability counter screen (AID 1963581). Further: nearly all actives have a fitted effect of over 45% in size. Further: potency means the concentration at half of the fitted maximal effect. The gist of the method: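 ATP content measured by luminescence in HCT-116 p53RE-bla cells treated 16 h at 37 C, same wells as the reporter screen.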
A short description of experiment [10]: p53 small molecule agonists, cell-based qHTS assay (AID 1963582; active means well fitted activation curve with a large enough effect in the signal ratio in the repeat runs, not every such curve was filed as active; the % refers to the signal ratio). The procedure, abridged:
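16 h compound exposure (37 C) of p53 response element–bla cells, preceded by 5 h recovery at 37 C/5% CO2; read-out via LiveBLAzer B/G FRET substrate, 2 h RT, fluorescence intensity.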

Experiment [11] deals with 5-hydroxytryptamine receptor 2A (Homo sapiens) (UniProt P28223). Kind of experiment: 5-hydroxytryptamine receptor 2A (HTR2A) small molecule antagonists, cell-based qHTS assay (AID 1963586). Further: nearly all actives have a fitted effect of over 45% in size. The gist of the method:
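CHO cells stably expressing human HTR2A were plated for 18 h at 37 C, then loaded with calcium dye for 1 h. Compounds were preincubated 5 min at room temperature before DOI (4 nM solution) was added. Kinetic fluorescence was read for 3 min.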

Experiment [12] has the same target. Briefly: 5-hydroxytryptamine receptor 2A (HTR2A) small molecule agonists, cell-based qHTS assay (AID 1963587). Further: nearly all actives have a fitted effect of over 30% in size. Further: potency means the concentration at half of the fitted maximal effect. The gist of the method:
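CHO cells stably expressing human HTR2A, plated 18 h, loaded with calcium dye 1 h at 37 C. Agonist mode: compounds added and intracellular calcium fluorescence recorded kinetically for 2 min at 1 sec intervals.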

Experiment [13] deals with Muscarinic acetylcholine receptor M1 (Homo sapiens) (UniProt P11229). Kind of experiment: Cholinergic receptor muscarinic 1 (CHRM1) small molecule antagonists, cell-based qHTS assay (AID 1963588). Further: nearly all actives have a fitted effect of over 40% in size. Further: potency means the concentration at half of the fitted maximal effect. The gist of the method:
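Compounds were tested at 15 concentrations in three independent runs. Dye-loaded CHRM1-CHO cells were exposed 5 min at room temperature before stimulation by acetylcholine added at 50nM. Intracellular calcium was read kinetically on FDSS for 3 min.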

Experiment [14] shares this target. Kind of experiment: Cholinergic receptor muscarinic 1 (CHRM1) small molecule agonists, cell-based qHTS assay (AID 1963589). Further: nearly all actives have a fitted effect of over 35% in size. The procedure, abridged:
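Homogeneous fluorescence calcium flux, agonist mode. Human M1-expressing CHO cells; compound dosed at 15 concentrations, three independent runs; signal sampled every 1 sec.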

Experiment [15] in a line: cAMP Responsive Elements (CRE) small molecule agonists, cell-based qHTS assay (AID 1963590). The procedure, abridged:
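HEK 293T cells stably bearing CRE-bla were plated at 2,000 cells per well and rested 18 h. Compounds, positive controls or DMSO were added for 3 h at 37 C. LiveBLAzer B/G substrate was then loaded for 2 h at room temperature.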

Experiment [16] is described as follows: cAMP Responsive Elements (CRE) small molecule antagonists, cell-based qHTS assay (AID 1963591; active means well fitted inhibition curve with a large enough effect in the signal ratio in the repeat runs, not every such curve was filed as active; the % refers to the signal ratio). The procedure, abridged: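 First, CRE-bla HEK293T cells settled 18 h at 37 C. Next, compound and 0.25 uM final NKH477 were applied for 3 h. Last, LiveBLAzer B/G substrate was loaded for 2 h at room temperature.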
Experiment [17] concerns the target D(2) dopamine receptor (Homo sapiens) (UniProt P14416). Briefly: Dopamine D2 receptor (DRD2) small molecule agonists, cell-based qHTS assay (AID 1963594). Further: nearly all actives have a fitted effect of over 35% in size. The gist of the method:
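HEK293 cells stably expressing human DRD2, pre-treated with PDE inhibitor Ro20-1724 (0.1 mM final) and compound 10 min at room temperature, then stimulated with NKH477 (200nM […]) for 30 min. cAMP read by HTRF (665/620 nm).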

The target is the same in experiment [18]. Briefly: Dopamine D2 receptor (DRD2) small molecule antagonists, cell-based qHTS assay (AID 1963595; active means well fitted inhibition curve with a large enough effect in the signal ratio in the repeat runs, with a control signal flat; the % refers to the signal ratio). The gist of the method:
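HEK293 cells stably expressing DRD2, preincubated with 0.1 mM Ro20-1724 and compounds 10 min, were stimulated with 200 nM NKH477 plus 12 nM quinpirole for 30 min at room temperature; cAMP measured by HTRF (665/620 nm).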

The target in experiment [19] is Beta-2 adrenergic receptor (Homo sapiens) (UniProt P07550). Kind of experiment: Adrenergic beta2 receptor (ADRB2) small molecule antagonists, cell-based qHTS assay (AID 1963592). Further: series mostly up to about 92 µM; nearly all actives have a fitted effect of over 50% in size. The procedure, abridged: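 Assay format: CHO-ADRB2 cells, 18-20hr seeding at 37C/5% CO2, then compound plus 1nM isoproterenol agonist mix for 0.5hr RT. Homogeneous time-resolved fluorescence cAMP detection after 1hr, expressed as 665/615 nm ratio.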

Experiment [20] concerns the target Gonadotropin-releasing hormone receptor (Homo sapiens) (UniProt P30968). Briefly: Human gonadotropin-releasing hormone receptor (GnRHR) small molecule agonists, calcium flux assay in GnRHR-HEK293 cells (AID 1920063). Further: nearly all actives have a fitted effect of over 35% in size. The gist of the method: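 Compounds dissolved in DMSO are pin-transferred onto dye-loaded GnRHR-HEK293 cells, which were seeded 18 h before at 37 C/5% CO2. Calcium signal is read as fluorescence intensity at 1 s intervals for 3 min.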

Several values for one entry are separate records, joined by “and”; a condition that tells them apart may be missing. Equal values may be shown once. Inconclusive results are not listed. Where a structure was tested more than once in an assay, its records may differ in their call. Activity calls are given as the source filed them. Unless noted, the call rests on the fitted dose curve.

Sequence of Muscarinic acetylcholine receptor M1 (Homo sapiens) (P11229 whole entry, looked up): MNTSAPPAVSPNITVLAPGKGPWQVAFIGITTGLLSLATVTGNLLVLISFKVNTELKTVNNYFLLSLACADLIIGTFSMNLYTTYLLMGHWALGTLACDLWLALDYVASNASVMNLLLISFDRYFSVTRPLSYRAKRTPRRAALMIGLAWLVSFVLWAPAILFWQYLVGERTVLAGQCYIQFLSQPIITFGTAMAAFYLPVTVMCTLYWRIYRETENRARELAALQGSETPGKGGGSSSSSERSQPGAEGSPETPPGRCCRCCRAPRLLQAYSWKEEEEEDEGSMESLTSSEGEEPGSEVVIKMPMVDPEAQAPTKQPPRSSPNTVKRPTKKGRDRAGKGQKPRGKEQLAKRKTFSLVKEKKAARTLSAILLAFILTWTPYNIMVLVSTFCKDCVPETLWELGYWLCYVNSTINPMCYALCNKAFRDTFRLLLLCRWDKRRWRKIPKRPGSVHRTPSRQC
Sequence of 5-hydroxytryptamine receptor 2A (Homo sapiens) (P28223 whole entry, looked up): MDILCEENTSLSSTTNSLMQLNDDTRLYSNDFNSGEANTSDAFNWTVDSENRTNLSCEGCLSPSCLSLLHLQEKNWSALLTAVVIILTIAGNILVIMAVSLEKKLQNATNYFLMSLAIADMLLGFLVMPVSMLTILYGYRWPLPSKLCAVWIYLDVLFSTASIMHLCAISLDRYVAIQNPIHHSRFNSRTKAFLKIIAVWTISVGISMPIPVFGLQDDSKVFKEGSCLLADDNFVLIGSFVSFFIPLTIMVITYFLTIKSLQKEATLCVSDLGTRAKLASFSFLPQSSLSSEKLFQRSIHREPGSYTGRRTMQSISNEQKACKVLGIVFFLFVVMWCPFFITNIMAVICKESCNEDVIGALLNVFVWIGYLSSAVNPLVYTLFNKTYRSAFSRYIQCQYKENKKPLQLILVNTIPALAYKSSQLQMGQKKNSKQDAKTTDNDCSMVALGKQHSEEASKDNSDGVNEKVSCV
Sequence of Beta-2 adrenergic receptor (Homo sapiens) (P07550 whole entry, looked up): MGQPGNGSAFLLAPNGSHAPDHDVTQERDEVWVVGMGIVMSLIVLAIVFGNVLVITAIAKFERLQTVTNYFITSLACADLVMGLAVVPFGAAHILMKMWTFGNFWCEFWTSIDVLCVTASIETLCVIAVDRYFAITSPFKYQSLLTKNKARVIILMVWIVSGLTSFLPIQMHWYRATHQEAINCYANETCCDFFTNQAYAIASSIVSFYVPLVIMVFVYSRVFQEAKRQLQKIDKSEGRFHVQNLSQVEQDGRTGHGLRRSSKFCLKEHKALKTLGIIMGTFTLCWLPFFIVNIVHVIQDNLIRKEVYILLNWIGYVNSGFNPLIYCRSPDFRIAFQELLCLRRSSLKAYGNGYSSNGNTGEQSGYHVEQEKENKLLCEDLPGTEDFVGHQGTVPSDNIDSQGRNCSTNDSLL
Sequence of D(2) dopamine receptor (Homo sapiens) (P14416 whole entry, looked up): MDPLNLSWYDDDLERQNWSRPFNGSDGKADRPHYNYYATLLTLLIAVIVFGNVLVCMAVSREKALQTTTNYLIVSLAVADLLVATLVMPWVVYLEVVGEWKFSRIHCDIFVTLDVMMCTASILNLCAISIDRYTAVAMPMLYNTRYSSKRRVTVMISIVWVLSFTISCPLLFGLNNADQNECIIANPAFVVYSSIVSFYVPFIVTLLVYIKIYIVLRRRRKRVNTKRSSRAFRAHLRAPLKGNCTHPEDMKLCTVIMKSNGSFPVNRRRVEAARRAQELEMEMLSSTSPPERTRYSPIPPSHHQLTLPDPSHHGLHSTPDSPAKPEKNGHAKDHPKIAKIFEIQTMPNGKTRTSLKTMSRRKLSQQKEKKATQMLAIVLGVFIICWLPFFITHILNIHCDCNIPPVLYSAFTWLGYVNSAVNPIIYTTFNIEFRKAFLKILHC
Sequence of KiSS-1 receptor (Homo sapiens) (Q969F8 whole entry, looked up): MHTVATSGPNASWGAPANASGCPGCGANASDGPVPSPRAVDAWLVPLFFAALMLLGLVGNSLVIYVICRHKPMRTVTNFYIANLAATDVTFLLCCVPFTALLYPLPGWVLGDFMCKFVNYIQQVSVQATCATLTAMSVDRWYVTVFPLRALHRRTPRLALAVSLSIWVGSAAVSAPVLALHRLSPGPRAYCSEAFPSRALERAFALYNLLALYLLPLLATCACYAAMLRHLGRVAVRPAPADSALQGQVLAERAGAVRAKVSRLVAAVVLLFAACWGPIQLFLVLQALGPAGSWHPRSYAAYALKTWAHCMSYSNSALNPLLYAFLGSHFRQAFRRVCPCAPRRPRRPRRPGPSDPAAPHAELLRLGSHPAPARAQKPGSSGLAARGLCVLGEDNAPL
Sequence of Gonadotropin-releasing hormone receptor (Homo sapiens) (P30968 whole entry, looked up): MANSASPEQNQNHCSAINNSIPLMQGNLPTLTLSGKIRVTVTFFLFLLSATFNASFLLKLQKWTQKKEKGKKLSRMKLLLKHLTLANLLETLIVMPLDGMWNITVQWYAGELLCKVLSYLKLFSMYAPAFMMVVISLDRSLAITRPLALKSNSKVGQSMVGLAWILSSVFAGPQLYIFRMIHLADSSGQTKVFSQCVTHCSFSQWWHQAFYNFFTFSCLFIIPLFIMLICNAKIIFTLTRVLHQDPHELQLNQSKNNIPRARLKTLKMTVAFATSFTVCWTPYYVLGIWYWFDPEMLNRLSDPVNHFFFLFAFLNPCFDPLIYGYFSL

For the molecule `Nc1ccncc1`, the Potency result in [1], in experiment [2], in experiment [3], in [4], in experiment [5] and in experiment [6] was “inactive” throughout. The Potency result in experiment [7], in experiment [8], in experiment [9], in experiment [10], in experiment [11] and in experiment [12] was “inactive” throughout. The Potency entry in experiment [13], in experiment [14], in [15], in experiment [16], in experiment [17] and in experiment [18] was “inactive” in each case.
In the case of `O=S1OCC2C(CO1)C1(Cl)C(Cl)=C(Cl)C2(Cl)C1(Cl)Cl` (centres undefined), the Potency in [1] was 48.6 µM (active) and 61.1 µM (active); in [12], 43.7 µM (active) and inactive; in [13] it was 37.5 µM (active) and inactive. In addition, the Potency result in experiment [2], in [3], in experiment [4], in experiment [5], in experiment [6] and in [7] was “inactive” each time. Further, the Potency result in [8], in [9], in [10], in [11], in experiment [14] and in [19] was “inactive” each time.
Regarding `C=CCCC#N`, the Potency result in experiment [1], in [2], in experiment [3], in experiment [4], in experiment [5] and in experiment [6] was “inactive” in each case. The Potency result in experiment [7], in experiment [8], in experiment [9], in [10], in [11] and in experiment [13] was “inactive” in each case. Moreover, the Potency entry in experiment [14], in experiment [15], in experiment [16] and in [17] was “inactive” each time.
Turning to `O=C(O)CF`, the Potency result in [1], in experiment [2], in [20], in [4], in experiment [7] and in experiment [8] was “inactive” in each case. The Potency entry in experiment [12], in experiment [13], in [15], in experiment [16], in experiment [19] and in [17] was “inactive” in each case. Moreover, the Potency entry in experiment [18] was “inactive”.
With `CC(C)(C#N)N=NC(C)(C)C#N`, the Potency result in experiment [1], in [2], in [3], in experiment [4], in [5] and in [6] was “inactive” in each case. Moreover, the Potency entry in experiment [7], in [8], in [9], in experiment [10], in experiment [11] and in [12] was “inactive” throughout. In addition, the Potency result in [13], in experiment [14], in experiment [15], in experiment [16], in [19] and in experiment [18] was “inactive” throughout.
Take `CCCCCCCCCCCCCCn1cc[n+](C)c1`: the Potency in experiment [1] is 13.7 µM (active) and 27 µM (active) and inactive; in experiment [7], 40.9 µM (active) and 40.3 µM (active) and inactive; in experiment [8], 16.3 µM (active) and 32.1 µM (active) and inactive; in experiment [9], 28.9 µM (active) and inactive; in [12] it was 21.9 µM (active) and 30.6 µM (active) and inactive; in experiment [13], 1.88 µM (active) and inactive. For the same molecule, the Potency result in experiment [2], in [3], in experiment [4], in experiment [5], in experiment [6] and in experiment [10] was “inactive” each time. The Potency entry in experiment [11], in experiment [14], in [15], in experiment [16], in experiment [17] and in [18] was “inactive” each time.
Turning to `N#CCCCCC#N`, the Potency result in experiment [1], in [2], in experiment [3], in [4], in experiment [5] and in experiment [6] was “inactive” throughout. Further, the Potency entry in experiment [7], in experiment [9], in experiment [10], in experiment [11], in experiment [12] and in [13] was “inactive” each time. Moreover, the Potency entry in experiment [14], in experiment [15], in experiment [16] and in experiment [19] was “inactive” each time.

Source of the values: PubChem BioAssay (Tox21).
